Publication PMC7862700, “An all-to-all approach to the identification of sequence-specific readers for epigenetic DNA modifications on cytosine”

Tests used:
Experiment in all cases: DAPPL (digital affinity profiling via proximity ligation, sequencing); 10 mM Tris-HCl pH 7.5, 50 mM NaCl, 1 mM DTT, 4% glycerol, room temperature, 30 min; GST-TFs on glutathione beads, 16-mer random dsDNA library, 0.1% formaldehyde crosslink after washing; high values mean tight binding
Conditions in all cases: protein: recombinant; tags: N-terminal GST; dsDNA, one strand shown
ELK1 = molecular target: T1, ELK1 (Homo sapiens, UniProt P19419 1-428)
T1 sequence: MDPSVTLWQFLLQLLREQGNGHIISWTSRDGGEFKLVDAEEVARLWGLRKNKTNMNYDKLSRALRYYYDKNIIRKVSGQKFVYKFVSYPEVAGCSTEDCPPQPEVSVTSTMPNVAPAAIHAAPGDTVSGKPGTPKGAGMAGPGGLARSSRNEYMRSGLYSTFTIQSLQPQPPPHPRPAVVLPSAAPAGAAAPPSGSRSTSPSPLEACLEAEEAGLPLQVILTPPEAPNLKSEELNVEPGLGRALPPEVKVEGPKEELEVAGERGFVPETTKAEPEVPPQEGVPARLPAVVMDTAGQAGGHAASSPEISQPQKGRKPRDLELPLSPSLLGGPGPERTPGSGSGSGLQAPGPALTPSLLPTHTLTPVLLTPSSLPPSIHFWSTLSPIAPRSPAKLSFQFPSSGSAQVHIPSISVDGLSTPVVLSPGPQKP
Procedure, shortened: (§1)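 After expression in yeast as GST fusions, human transcription factors were bound to glutathione beads, DNA-barcoded and mixed with a tag-only sample. The pools were incubated with 200 nmole of a 16-mer random double-stranded DNA library in Tris/NaCl/DTT/glycerol buffer (30 min, room temperature), washed and crosslinked with 0.1% formaldehyde. Proximity ligation with BsaI/T4 ligase ran for 1 h at 37 °C, before PCR amplification and sequencing on an Illumina NextSeq500. Binding signal is a hexamer's read frequency for a factor divided by its frequency for the tag-only sample.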

GABPA = molecular target: T2, GABPA (Homo sapiens, UniProt Q06546 1-454)
T2 sequence: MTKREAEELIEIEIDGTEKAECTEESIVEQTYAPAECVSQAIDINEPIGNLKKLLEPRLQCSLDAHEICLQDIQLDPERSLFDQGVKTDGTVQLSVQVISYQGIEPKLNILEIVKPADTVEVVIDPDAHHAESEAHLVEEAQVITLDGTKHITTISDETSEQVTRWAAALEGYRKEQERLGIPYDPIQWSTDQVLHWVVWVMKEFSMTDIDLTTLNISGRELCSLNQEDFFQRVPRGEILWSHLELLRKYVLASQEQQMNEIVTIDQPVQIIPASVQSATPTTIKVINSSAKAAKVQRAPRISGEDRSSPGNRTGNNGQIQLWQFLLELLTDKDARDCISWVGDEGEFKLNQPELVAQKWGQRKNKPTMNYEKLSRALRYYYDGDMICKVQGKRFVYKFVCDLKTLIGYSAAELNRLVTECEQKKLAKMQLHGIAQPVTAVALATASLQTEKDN
Procedure, shortened: as §1

ERG = molecular target: T3, ERG (Homo sapiens, UniProt P11308 1-479)
T3 sequence: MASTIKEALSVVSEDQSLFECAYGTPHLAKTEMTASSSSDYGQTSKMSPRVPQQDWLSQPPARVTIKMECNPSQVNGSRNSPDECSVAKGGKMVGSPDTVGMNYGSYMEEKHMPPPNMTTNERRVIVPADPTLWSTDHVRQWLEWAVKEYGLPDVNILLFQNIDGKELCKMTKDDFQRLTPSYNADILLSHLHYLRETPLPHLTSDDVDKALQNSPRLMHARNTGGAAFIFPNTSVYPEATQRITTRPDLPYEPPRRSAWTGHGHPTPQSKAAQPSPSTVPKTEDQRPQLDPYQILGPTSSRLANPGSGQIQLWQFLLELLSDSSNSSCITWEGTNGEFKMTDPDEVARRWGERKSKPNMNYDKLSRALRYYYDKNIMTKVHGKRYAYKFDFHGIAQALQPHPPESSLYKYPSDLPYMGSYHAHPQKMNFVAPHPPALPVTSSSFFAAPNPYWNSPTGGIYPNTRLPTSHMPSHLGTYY
Procedure, shortened: as §1

ELF1 = ELF1 (Homo sapiens, UniProt P32519 1-619)
Procedure, shortened: as §1

SPIB = SPIB (Homo sapiens, UniProt Q01892 1-262)
Procedure, shortened: as §1

ELK3 = molecular target: T4, ELK3 (Homo sapiens, UniProt P41970 1-407)
T4 sequence: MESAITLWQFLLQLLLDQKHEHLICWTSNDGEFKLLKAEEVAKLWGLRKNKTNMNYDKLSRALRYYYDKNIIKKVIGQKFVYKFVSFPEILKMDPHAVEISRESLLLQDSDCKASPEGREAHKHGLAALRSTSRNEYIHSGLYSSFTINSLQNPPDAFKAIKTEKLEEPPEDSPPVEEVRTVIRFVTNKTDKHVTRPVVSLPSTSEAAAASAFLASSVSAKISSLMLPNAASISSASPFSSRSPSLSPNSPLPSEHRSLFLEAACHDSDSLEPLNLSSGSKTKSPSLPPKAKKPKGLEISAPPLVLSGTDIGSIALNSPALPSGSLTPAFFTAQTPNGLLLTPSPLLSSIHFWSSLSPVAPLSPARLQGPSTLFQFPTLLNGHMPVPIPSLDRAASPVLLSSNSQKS
Procedure, shortened: as §1

ETV5 = ETV5 (Homo sapiens, UniProt P41161 1-510)
Procedure, shortened: as §1

SPIC = molecular target: T5, SPIC (Homo sapiens, UniProt Q8N5J4 1-248)
T5 sequence: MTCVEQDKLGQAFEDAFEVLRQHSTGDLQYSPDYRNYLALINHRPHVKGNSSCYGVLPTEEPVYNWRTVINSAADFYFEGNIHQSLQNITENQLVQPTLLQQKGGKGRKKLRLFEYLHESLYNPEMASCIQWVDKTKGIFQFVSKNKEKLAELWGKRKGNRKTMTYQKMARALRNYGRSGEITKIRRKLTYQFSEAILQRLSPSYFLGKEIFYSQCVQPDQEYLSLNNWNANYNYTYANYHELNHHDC
Procedure, shortened: as §1

ELF4 = ELF4 (Homo sapiens, UniProt Q99607 1-663)
Procedure, shortened: as §1

ELF3 = molecular target: T6, ELF3 (Homo sapiens, UniProt P78545 1-371)
T6 sequence: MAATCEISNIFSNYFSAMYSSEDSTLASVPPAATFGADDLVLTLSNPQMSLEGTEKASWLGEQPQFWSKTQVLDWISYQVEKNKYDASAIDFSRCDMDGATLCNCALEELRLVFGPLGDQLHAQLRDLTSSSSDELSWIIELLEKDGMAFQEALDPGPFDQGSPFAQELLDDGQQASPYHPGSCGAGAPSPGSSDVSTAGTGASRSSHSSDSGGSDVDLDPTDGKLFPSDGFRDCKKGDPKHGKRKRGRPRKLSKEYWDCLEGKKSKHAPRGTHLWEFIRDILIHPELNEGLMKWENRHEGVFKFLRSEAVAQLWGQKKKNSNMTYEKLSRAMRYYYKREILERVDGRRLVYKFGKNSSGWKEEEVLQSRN
Procedure, shortened: as §1

ETV1 = ETV1 (Homo sapiens, UniProt P50549 1-477)
Procedure, shortened: as §1

ETV3L = molecular target: T7, ETV3L (Homo sapiens, UniProt Q6ZN32 1-361)
T7 sequence: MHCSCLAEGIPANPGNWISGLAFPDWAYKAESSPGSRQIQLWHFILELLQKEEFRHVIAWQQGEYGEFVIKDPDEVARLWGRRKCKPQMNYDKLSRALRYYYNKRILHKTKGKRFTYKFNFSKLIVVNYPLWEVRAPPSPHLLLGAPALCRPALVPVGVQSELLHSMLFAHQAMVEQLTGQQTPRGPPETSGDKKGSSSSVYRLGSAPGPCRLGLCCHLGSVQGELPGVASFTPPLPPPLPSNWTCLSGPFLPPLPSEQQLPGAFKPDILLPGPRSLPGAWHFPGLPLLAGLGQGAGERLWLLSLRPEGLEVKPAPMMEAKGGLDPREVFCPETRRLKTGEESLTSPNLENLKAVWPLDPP
Procedure, shortened: as §1

ETS2 = molecular target: T8, ETS2 (Homo sapiens, UniProt P15036 1-469)
T8 sequence: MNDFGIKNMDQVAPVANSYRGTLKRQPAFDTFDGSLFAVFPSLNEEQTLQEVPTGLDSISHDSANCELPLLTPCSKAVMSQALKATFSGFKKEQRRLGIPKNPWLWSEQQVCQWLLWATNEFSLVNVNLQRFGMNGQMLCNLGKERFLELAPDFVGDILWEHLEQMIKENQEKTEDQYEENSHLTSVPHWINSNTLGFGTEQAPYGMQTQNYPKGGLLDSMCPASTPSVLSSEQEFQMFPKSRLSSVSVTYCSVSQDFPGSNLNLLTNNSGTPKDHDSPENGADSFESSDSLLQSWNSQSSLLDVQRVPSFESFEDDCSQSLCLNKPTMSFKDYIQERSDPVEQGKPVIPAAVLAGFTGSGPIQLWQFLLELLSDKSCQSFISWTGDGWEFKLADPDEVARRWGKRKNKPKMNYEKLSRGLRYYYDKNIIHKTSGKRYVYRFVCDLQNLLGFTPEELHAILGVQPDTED
Procedure, shortened: as §1

SPDEF = molecular target: T9, SPDEF (Homo sapiens, UniProt O95238 1-335)
T9 sequence: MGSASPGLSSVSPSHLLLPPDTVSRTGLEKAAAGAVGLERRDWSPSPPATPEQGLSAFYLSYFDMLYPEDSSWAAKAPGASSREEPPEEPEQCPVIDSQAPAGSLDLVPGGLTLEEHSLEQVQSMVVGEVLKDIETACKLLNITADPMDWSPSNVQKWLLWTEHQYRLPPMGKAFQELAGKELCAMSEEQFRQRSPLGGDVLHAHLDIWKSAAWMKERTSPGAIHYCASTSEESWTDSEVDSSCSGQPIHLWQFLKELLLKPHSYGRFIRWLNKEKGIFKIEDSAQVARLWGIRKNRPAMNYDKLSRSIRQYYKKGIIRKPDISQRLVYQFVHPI
Procedure, shortened: as §1

ETV7 = molecular target: T10, ETV7 (Homo sapiens, UniProt Q9Y603 1-341)
T10 sequence: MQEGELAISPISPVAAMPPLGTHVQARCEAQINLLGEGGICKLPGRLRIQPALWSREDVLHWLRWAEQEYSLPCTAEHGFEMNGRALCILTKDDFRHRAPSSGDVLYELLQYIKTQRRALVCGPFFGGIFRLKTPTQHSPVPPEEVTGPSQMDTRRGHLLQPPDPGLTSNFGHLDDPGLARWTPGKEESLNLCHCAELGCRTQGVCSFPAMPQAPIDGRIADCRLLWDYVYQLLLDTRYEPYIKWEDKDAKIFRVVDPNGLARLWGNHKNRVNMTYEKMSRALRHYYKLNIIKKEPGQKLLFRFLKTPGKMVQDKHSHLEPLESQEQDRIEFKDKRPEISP
Procedure, shortened: as §1

ETV3 = molecular target: T11, ETV3 (Homo sapiens, UniProt P41162-2 1-143)
T11 sequence: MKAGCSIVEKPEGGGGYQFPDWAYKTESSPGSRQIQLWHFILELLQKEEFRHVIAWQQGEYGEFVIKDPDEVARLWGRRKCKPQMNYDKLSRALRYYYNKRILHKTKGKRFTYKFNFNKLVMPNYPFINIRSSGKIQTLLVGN
Procedure, shortened: as §1

ETV6 = ETV6 (Homo sapiens, UniProt P41212 1-452)
Procedure, shortened: as §1

ELK4 = molecular target: T12, ELK4 (Homo sapiens, UniProt P28324-2 1-405)
T12 sequence: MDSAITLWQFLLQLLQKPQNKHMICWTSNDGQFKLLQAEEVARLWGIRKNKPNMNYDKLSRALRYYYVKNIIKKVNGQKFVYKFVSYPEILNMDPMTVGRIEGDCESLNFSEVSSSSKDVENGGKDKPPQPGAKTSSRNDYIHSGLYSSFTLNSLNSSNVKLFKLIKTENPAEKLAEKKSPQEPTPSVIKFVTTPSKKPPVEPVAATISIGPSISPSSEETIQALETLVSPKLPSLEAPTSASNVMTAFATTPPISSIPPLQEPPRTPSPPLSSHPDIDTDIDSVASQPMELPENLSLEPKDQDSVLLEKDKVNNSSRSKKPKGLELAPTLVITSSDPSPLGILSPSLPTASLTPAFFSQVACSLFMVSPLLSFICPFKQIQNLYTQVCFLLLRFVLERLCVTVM
Procedure, shortened: as §1

Sequence of ETV6 (P41212 whole entry): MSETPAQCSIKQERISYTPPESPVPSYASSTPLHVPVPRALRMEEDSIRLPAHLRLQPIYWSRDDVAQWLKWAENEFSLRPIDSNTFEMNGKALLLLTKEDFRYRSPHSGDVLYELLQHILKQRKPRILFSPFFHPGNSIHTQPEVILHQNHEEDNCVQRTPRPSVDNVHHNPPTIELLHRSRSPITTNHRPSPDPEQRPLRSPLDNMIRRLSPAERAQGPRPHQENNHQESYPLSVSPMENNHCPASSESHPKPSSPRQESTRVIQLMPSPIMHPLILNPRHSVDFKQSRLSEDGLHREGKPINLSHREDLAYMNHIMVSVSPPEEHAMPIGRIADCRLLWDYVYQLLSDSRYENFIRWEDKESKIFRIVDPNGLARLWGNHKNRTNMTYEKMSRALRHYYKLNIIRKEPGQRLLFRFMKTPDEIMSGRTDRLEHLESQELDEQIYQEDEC
Sequence of SPIB (Q01892 whole entry): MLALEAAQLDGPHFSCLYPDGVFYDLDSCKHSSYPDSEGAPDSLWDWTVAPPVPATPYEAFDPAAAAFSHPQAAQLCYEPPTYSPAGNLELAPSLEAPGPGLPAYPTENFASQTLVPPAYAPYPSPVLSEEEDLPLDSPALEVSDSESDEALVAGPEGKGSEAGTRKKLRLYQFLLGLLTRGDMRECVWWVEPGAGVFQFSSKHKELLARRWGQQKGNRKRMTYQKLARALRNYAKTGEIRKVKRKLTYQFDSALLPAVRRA
Sequence of ETV1 (P50549 whole entry): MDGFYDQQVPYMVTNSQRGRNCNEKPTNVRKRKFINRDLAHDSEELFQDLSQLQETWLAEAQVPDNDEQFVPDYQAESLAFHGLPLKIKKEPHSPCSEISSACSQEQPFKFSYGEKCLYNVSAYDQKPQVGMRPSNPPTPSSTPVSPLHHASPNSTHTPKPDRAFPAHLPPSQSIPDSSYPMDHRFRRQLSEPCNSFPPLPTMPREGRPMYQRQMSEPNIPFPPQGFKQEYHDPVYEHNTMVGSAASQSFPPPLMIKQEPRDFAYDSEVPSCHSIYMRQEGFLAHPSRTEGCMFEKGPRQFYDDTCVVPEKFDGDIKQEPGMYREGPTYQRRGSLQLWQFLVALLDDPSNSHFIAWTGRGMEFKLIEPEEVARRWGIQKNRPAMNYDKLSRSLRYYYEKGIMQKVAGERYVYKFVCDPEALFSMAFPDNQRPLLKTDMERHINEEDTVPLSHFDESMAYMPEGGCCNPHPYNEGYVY
Sequence of ETV5 (P41161 whole entry): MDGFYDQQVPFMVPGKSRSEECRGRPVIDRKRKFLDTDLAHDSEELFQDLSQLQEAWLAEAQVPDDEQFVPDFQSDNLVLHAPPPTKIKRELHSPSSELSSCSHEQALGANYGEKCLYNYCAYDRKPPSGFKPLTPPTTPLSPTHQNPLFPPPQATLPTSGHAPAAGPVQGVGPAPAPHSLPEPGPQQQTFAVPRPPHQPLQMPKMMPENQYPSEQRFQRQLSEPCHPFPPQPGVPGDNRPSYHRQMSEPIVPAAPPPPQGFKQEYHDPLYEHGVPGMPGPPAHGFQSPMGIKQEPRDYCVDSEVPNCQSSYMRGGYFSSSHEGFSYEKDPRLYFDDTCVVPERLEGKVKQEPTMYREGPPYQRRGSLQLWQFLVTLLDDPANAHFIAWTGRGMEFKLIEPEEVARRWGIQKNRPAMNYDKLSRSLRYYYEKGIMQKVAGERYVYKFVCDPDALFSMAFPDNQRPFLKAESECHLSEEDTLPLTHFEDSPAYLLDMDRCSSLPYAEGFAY
Sequence of ELF4 (Q99607 whole entry): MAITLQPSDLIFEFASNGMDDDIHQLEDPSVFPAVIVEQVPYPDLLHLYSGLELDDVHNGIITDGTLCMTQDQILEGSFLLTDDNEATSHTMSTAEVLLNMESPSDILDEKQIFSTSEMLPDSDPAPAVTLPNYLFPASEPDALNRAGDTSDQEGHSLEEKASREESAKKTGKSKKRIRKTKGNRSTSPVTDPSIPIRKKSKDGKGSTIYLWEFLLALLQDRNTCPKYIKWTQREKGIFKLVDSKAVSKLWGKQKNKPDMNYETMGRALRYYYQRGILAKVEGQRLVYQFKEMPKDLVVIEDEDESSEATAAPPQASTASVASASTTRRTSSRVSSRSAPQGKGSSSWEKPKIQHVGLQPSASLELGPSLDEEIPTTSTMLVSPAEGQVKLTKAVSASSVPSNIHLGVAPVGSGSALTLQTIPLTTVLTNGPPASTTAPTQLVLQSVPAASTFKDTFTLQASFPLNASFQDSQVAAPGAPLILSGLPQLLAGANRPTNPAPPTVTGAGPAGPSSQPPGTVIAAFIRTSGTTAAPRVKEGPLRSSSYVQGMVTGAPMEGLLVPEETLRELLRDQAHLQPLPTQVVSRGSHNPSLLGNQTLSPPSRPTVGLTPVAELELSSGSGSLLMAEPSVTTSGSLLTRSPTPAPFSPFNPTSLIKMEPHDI
Sequence of ELF1 (P32519 whole entry): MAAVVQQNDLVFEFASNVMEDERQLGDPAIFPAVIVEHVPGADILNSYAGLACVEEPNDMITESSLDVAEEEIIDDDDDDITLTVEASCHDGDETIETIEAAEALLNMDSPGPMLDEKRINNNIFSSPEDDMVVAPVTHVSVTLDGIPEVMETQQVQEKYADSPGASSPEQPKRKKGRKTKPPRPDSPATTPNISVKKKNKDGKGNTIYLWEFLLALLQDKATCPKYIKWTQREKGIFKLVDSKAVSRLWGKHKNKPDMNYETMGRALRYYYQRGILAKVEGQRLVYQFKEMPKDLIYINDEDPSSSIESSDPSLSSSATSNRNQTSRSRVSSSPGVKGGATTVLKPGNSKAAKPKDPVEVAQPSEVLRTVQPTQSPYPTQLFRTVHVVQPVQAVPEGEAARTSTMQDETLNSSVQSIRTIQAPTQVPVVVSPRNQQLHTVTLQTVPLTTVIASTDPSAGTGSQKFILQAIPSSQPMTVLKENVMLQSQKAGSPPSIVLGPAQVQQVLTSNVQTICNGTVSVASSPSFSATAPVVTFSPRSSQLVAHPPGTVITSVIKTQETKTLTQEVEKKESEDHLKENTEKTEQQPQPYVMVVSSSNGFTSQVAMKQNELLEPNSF

Sequence	binding signal (ELK1)	binding signal (GABPA)	binding signal (ERG)	binding signal (ELF1)	binding signal (SPIB)	binding signal (ELK3)	binding signal (ETV5)	binding signal (SPIC)	binding signal (ELF4)	binding signal (ELF3)	binding signal (ETV1)	binding signal (ETV3L)	binding signal (ETS2)	binding signal (SPDEF)	binding signal (ETV7)	binding signal (ETV3)	binding signal (ETV6)	binding signal (ELK4)
GTTACC	1.16 fold enrichment (6-mer frequency, TF over GST control)	1.05 fold enrichment (6-mer frequency, TF over GST control)	1.04 fold enrichment (6-mer frequency, TF over GST control)	1.04 fold enrichment (6-mer frequency, TF over GST control)	1.14 fold enrichment (6-mer frequency, TF over GST control)	1.08 fold enrichment (6-mer frequency, TF over GST control)	1.06 fold enrichment (6-mer frequency, TF over GST control)	1.03 fold enrichment (6-mer frequency, TF over GST control)	1.07 fold enrichment (6-mer frequency, TF over GST control)	1.06 fold enrichment (6-mer frequency, TF over GST control)	1.08 fold enrichment (6-mer frequency, TF over GST control)	1.04 fold enrichment (6-mer frequency, TF over GST control)	1.09 fold enrichment (6-mer frequency, TF over GST control)	1.03 fold enrichment (6-mer frequency, TF over GST control)	1.02 fold enrichment (6-mer frequency, TF over GST control)	1.03 fold enrichment (6-mer frequency, TF over GST control)	1.03 fold enrichment (6-mer frequency, TF over GST control)	–
TGGAAG	–	–	1.05 fold enrichment (6-mer frequency, TF over GST control)	–	1.11 fold enrichment (6-mer frequency, TF over GST control)	–	1.03 fold enrichment (6-mer frequency, TF over GST control)	–	–	–	1.02 fold enrichment (6-mer frequency, TF over GST control)	–	1.01 fold enrichment (6-mer frequency, TF over GST control)	–	1.13 fold enrichment (6-mer frequency, TF over GST control)	1.07 fold enrichment (6-mer frequency, TF over GST control)	1.19 fold enrichment (6-mer frequency, TF over GST control)	1.06 fold enrichment (6-mer frequency, TF over GST control)
